# About 83,000 compounds went through this panel and 20% of them were active in at least one assay; those are over-represented in the sample as a whole.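 Cells were grown in 96-well plates and exposed to the test compound at a single concentration for 48 hours; results are reported as percent growth, with values below 10 considered active.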 Values without a mark were called inactive. Active and inactive are the calls of the source.
# Test system: IGROV1 ovarian
# Assay: NCI-60 one-dose screen, 48 h (100 = growth as untreated, 0 = no growth, -100 = all killed)
# Details: 10 µM unless noted
# Protocol: Growth inhibition of the IGROV1 human tumor cell line is measured as a screen for anti-cancer activity. Cells are grown in 96 well plates and exposed to the test compound for 48 hours. Compounds are tested at a single concentration, which is 10^-5 M for most compounds. The reported endpoint is percent growth (GI% or GIPRCNT), where numbers from 0 - 100% represent growth inhibition, and numbers from -100% - 0 represent cell death. For example, a value of 40 represents 60% growth inhibition. A value of 0 means no net growth occurred over the course of the experiment. A value of -40 indicates 40% of cells at the beginning of the experiment died by the end of the experiment. A value of -100 means all cells are dead at the end of the experiment.
# NCI-60 Human Tumor Cell Lines Screen was performed using the standard one-dose NCI protocol, which is described in more detail at https://dtp.cancer.gov/discovery_development/nci-60/default.htm.
# Compounds with GIPRCNT values below 10 were considered active. Activity score was based on GIPRCNT using the following formula: […]
# Score is 0 for GIPRCNT values of 100 or above, 50 for GIPRCNT values of 0, and 100 for GIPRCNT values of -100.
row,Structure (SMILES),growth
1,Cc1cc(Cl)c2c(N(C)C)cccc2n1,88.2%
2,COC(c1ccccc1)(c1ccccc1)c1ccccc1,123%
3,O=C(CCCCCn1c2ccccc2c2c3c(c4c5ccccc5[nH]c4c21)C(=O)N(O)C3=O)N1CCOCC1,-26.5% (active)
4,CNC(=O)c1cc(Oc2ccc3nc(NC(=O)Nc4ccc(Cl)cc4)sc3c2)ccn1,83.6%
5,C=C(C)[C@@H]1CC[C@]2(C(=O)O)CC[C@]3(C)[C@H](CC[C@@H]4[C@@]5(C)C/C(=C/c6ccc(OC)cc6)C(=O)C(C)(C)[C@@H]5CC[C@]43C)[C@@H]12,23.8%
6,Nc1nc(Br)nc2c1ncn2C1CC(O)C(CO)O1 (stereo not given),96.3%
7,Cc1cc(C)c(NC(=O)c2sc3nc4c(cc3c2N)CCCC4)c(C)c1,62.5%
8,CC1(C)CC[C@]2(CO)CC[C@]3(C)C(=CC[C@@H]4[C@@]5(C)CC[C@H](NCO)C(C)(C)[C@@H]5CC[C@]43C)[C@@H]2C1,-56% (active)
9,CCC(c1ccc(OC)cc1)C(CC)c1ccc(O)c(CN2CCCCC2)c1 (stereo not given),69.6%
10,CCCCCC1CCCCN1C(=O)OCC (stereo not given),104%
11,Cc1nn(-c2ccc(Br)cc2)c2nc3[nH]c(=O)[nH]c(=O)c3nc12,107%
12,COC(=O)[C@]12CC[C@@H](C)[C@H](C)[C@@H]1C1=CC[C@@H]3[C@@]4(C)C[C@@H](OC(C)=O)[C@H](O)[C@@](C)(CO)[C@@H]4[C@H](O)C[C@@]3(C)[C@]1(C)CC2,-58.8% (active)
13,CCc1nnc(NC(=O)c2ccoc2COc2ccccc2)s1,53.4%
14,COc1cc(-c2cc(-c3nc4cc(Cl)c(Cl)cc4[nH]3)[nH]n2)cc(OC)c1OC,87.2%
15,N=C(N)c1ccc(S(N)(=O)=O)cc1,110%
16,O=[N+]([O-])c1cccc(/C=N\Nc2ccccc2)c1,60.1%
17,O=S(=O)(NCCNc1cc(-c2cn(-c3ccccc3)nc2-c2cccc(O)c2)ccn1)c1ccc(F)cc1,46.2%
18,Brc1cnc2[nH]cc(-c3nnc(-c4ccccc4)o3)c2c1,41.2%
19,O=c1[nH]ncc(Br)c1Br,51.2%
20,Cc1cc(Nc2ccc(F)cc2)nc(N2CCN(c3ccnc4cc(Cl)ccc34)CC2)n1,31.6%

row,Structure (SMILES),growth
1,Clc1ccc2c(NCCNc3nc(-c4ccccc4)cc(-c4ccccc4)n3)ccnc2c1,-83.1% (active)
2,C=COCCCCCCCCCCCCCCCCCC,118%
3,CC(C)(C)c1[nH]nc2c1C(c1cc3ccccc3[nH]c1=O)Nc1cc(C(=O)OCc3ccccc3)ccc1N2 (stereo not given),78.5%
4,CCCCC[C@H]1C/C=C2/C(=O)C(Cl)=C[C@@H]2C/C=C\CCCC(=O)O1,-61% (active)
5,CN(C)c1ccc(-c2ccc(-c3ccc(C(=N)N)c(F)c3)s2)cc1,-84% (active)
6,N=C(N)N=Nc1ccc(O)cc1,85% [100 µM]
7,COc1cc(-c2nc(-c3ccccc3)c(-c3ccccc3)[nH]2)cc(OC)c1O,22.3%
8,Cc1cc(N2CCCCC2)nc(N(CCNc2ccnc3cc(Cl)ccc23)Cc2ccco2)n1,18.1%
9,C#CCN=C[C@]12CC[C@@H](C(=C)C)[C@@H]1[C@H]1CC[C@@H]3[C@@]4(C)CCC(=O)C(C)(C)[C@@H]4CC[C@@]3(C)[C@]1(C)CC2,-10.9% (active)
10,Cn1cc(-c2nc(-c3c[nH]c4ncccc34)cs2)c2cc(F)ccc21,26.5%
11,C#CCn1c2c(c3ccccc31)C[C@]1(C)[C@H]3CC[C@@H]4[C@@H]5C(=CCC[C@H]5C(=C)C)CC[C@@]4(C)[C@]3(C)CC[C@H]1C2(C)C,98.4%
12,COC(=O)[C@]12CC[C@@H](C)[C@H](C)[C@@H]1C1=CC[C@@H]3[C@@]4(C)CC(=O)[C@H](OC(=O)c5ccco5)[C@@]5(C)COC(=C45)C[C@@]3(C)[C@]1(C)CC2,53%
13,COc1cccc(-c2nn(-c3ccccc3)cc2-c2ccnc(NCCCN)c2)c1,54.4%
14,Cn1cc(-c2csc(-c3cn(C(=O)OC(C)(C)C)c4ccc(Br)cc34)n2)c2cccnc21,93.2%
15,COc1cc(-c2cc3cc(O)ccc3oc2=O)cc(OC)c1OC,98.7%
16,C[C@@H]1CCCCCCCCC[C@H](O)C(=O)C[C@@H](SC[C@@H](O)C(=O)O)C(=O)O1,115%
17,Nc1c2c(nc3ccc(Cl)cc13)CC(c1ccc(O)cc1)CC2=O (stereo not given),49.3%
18,C/C(=N/NC(N)=S)C(=O)O,56.7%
19,Cc1nn(-c2ccc(Cl)cc2)c(=O)n1CCn1cnc2ccccc21,102%
20,C=CC(=O)N[C@H](Cc1ccc(-c2cc(Cl)cc(Cl)c2)cc1)[C@H](O)[C@@H](O)C(=O)O,96.7%

# — PubChem BioAssay (NCI)
